GluA2 TARP mod: GluA2-stargazin AMPA receptor complex modulation. O88602+P19491. HEK293 GluA2+stargazin, membrane potential dye (FDSS), glutamate EC50; hits were called plate by plate, in both directions. calls only at 30 µM. 40,000 compounds, 3.5% hits. AID 1259245;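 active = any of four per-well response measures lying three or more SD from its plate-wide compound average, in either direction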
GIRK2 act: GIRK2 channel activators by thallium flux; HEK293 GIRK2/NPY4 cells, thallium flux fluorescence; activation (% efficacy), % for hits at 75 µM; 34,000 tested, under 10 active;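 active = primary screen hit, no activity in plain HEK293 cells, and in GIRK2-only cells above 5% efficacy rising with concentration; inactive = the rest, including fluorescent compounds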;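 note: efficacy is normalized control-subtracted fluorescence 15 s after thallium addition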
Target sequence (P48051 whole entry, looked up): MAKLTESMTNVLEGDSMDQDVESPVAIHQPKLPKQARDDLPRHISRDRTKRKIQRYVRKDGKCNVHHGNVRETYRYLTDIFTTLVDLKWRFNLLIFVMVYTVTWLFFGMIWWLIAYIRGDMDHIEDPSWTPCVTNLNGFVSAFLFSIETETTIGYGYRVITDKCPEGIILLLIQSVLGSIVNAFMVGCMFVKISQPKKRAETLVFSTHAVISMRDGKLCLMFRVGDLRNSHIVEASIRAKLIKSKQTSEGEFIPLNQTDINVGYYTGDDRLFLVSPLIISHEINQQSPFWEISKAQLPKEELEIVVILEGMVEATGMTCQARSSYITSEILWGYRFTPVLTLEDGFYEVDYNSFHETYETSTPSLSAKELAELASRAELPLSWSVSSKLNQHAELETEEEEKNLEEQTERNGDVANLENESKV
* marks the source's active call; other numbers are inactive results; i = inactive; · = no result shown; + = active, no number; ! = not confirmed by another sample. The entries come from a sample that favours hits as a whole.

SMILES	GluA2 TARP mod	GIRK2 act
COc1nn(C)cc1C(=O)Nc1cc(-c2ccco2)nn1CCO	i	i
CC(C)N1CCc2c(sc(NC(=O)c3ccc([N+](=O)[O-])cc3)c2-c2nc3ccccc3s2)C1	+	·
CC(=O)N1CCN(c2cc3c(cc2F)c(=O)c(C(=O)Nc2cccc(C)c2)cn3C2CC2)CC1	i	i
O=C(NCCN1CCOCC1)c1ccc(Cl)c(S(=O)(=O)N2CCCCC2)c1	i	·
Cc1cccc(C(=O)N2CCC(c3nnc(-c4ccco4)o3)CC2)c1	i	i
COc1ccc(-c2ccc(=O)n(CCNS(=O)(=O)c3ccccc3Cl)n2)cc1	i	·
O=C(Nc1ccc(CC(=O)N2CCOCC2)cc1)NC(c1ccccc1)c1ccccc1	i	i
COc1cc(COCC2CCN(C(=O)CC(c3ccccc3)c3ccccc3)CC2)cc(OC)c1	i	i
C=CCN1CC(c2nc3ccccc3n2Cc2c(Cl)cccc2Cl)CC1=O (stereo unspecified)	+	·
O=C(CNC(=O)c1ccccc1)NCC#CCN1CCc2ccccc2C1	i	·
CC(c1ccccc1)n1c(N2CCCCC2)nc2c1c(=O)n(C)c(=O)n2C (stereo unspecified)	+	i
O=C(NCCN1CCN(c2ccc(F)cc2)CC1)C(=O)NCc1cccs1	i	i
FC(F)(F)c1ccc(Nc2nnnc3c2cnn3-c2ccccc2)cc1	i	i
O=[N+]([O-])c1ccc(C2=NCCN2)cc1	+	·
COc1cccc(NC(=O)Nc2ccc(N3CCCS3(=O)=O)cc2)c1	i	i
COc1ccc(CCNC(=O)CC2CCCCN2S(=O)(=O)c2ccc(Cl)cc2)cc1OC (stereo unspecified)	+	·
COc1ccc(CCS(=O)(=O)NCC2CCN(c3ncccn3)CC2)cc1	i	i
CS(=O)(=O)N1CCCC(C(=O)Nc2c(C(N)=O)oc3ccccc23)C1 (stereo unspecified)	i	i
CCCc1ccc(S(=O)(=O)Nc2ccc3c(c2)N(C(=O)C(C)(C)C)CC3)cc1	+	i
O=C(NCCn1nc(-n2cccn2)ccc1=O)c1cc2ccccc2o1	·	i
Cc1cccc(C(=O)N(CCN2CCOCC2)c2nc3c(F)cc(F)cc3s2)c1	i	·
CCc1c(C#N)c(SCCC(=O)NCc2ccc3c(c2)OCO3)nc2c1C(=O)CC(C)(C)C2	i	i
COc1ccc(-c2c(NC(=O)c3cccs3)sc3ccccc3c2=O)cc1	i	i
O=C(CSc1ccc([N+](=O)[O-])cc1[N+](=O)[O-])Nc1cccc(C(F)(F)F)c1	+	·
COc1cccc(-c2nnc3ccc(OCCNC(=O)NC4CCCCC4)nn23)c1	+	i
SMILES	GluA2 TARP mod	GIRK2 act
CN1CCN(S(=O)(=O)c2ccc(C(=O)Nc3ccc(S(N)(=O)=O)cc3)o2)CC1	i	i
CC(=O)Nc1ccc(NC(=O)CSc2ccc(S(=O)(=O)C(F)(F)F)cc2[N+](=O)[O-])cc1	i	·
O=C(CCc1ccccc1)NCCN1CCC(c2cccs2)CC1	i	i
CCNc1cc(C)nc(N2CCN(S(=O)(=O)c3ccccc3Cl)CC2)n1	i	i
CC(=O)NCCc1nc2ccccc2n1CCCOc1cc(C)ccc1C(C)C	+	i
CSCCC(C)(O)CNC(=O)c1cc2ccccc2o1 (stereo unspecified)	+	i
COc1cccc(OC)c1C(=O)Nc1ccc([N+](=O)[O-])cn1	i	·
O=C(Nc1nc2ccc([N+](=O)[O-])cc2s1)c1ccc(=O)n(Cc2c(F)cccc2Cl)c1	+	i
O=C(CN1CCCCC1)Nc1nc2ccccc2s1	i	i
CC(C)CCn1c(C2CC(=O)N(Cc3ccccc3)C2)nc2ccccc21 (stereo unspecified)	+	·
CC(C)(C)n1ncc2c(=O)n(NC(=O)c3cc([N+](=O)[O-])ccc3Cl)cnc21	i	i
Cc1nc(SCc2nc(-c3cccc(Cl)c3)no2)[nH]c(=O)c1CCO	i	·
CCOc1cc(C(=O)Nc2nnc(-c3cc(C)n(C)n3)o2)cc(OCC)c1OCC	+	i
CCCCS(=O)(=O)NCCNc1cc(-n2cccn2)ncn1	+	i
COc1ccc(C(=O)NNC(=O)c2ccc(=O)n(Cc3ccccc3)c2)c(OC)c1	+	i
O=C(NCCS(=O)(=O)N1CCN(Cc2ccccc2)CC1)c1ccco1	i	i
COc1ccc(S(=O)(=O)N2CCN(c3ccc(-c4ccncc4)nn3)CC2)cc1C	+	i
COc1ccccc1-c1cnn2c(N3CCN(CC#N)CC3)cc(C)nc12	i	i
CCC(=O)N1CCN(c2ncnc3c2nnn3-c2cccc(OC)c2)CC1	i	·
COc1ccc(-n2nnnc2SC(C)C(=O)Nc2cccc(Cl)c2)cc1 (stereo unspecified)	i	·
COc1cc(N2CCN(S(=O)(=O)c3ccc(Cl)c(Cl)c3)CC2)nc(OC)n1	i	i
CCn1c(=O)c2c(nc(-n3nc(C)cc3C)n2CCOC)n(C)c1=O	i	i
COc1ccc(CCS(=O)(=O)NCC2CCN(Cc3ccccc3SC)CC2)cc1	i	i
COc1cc(C2NC(=O)NC(O)(C(F)(F)F)C2C(C)=O)ccc1OCc1ccc(Cl)cc1 (stereo unspecified)	i	·
Cc1cc(C)n(CCN2CCN(C(=O)C3CCC3)CC2)n1	i	i
SMILES	GluA2 TARP mod	GIRK2 act
O=C(NCc1cccs1)C(=O)Nc1cc(F)ccc1F	i	i
Cc1oc(-c2ccccc2)nc1COC(=O)c1nnn(-c2ccc(Cl)cc2)c1C	i	·
COc1cc(/C=C2\Oc3cc(OC(=O)c4ccccc4F)ccc3C2=O)cc(OC)c1OC	+	·
O=C(CCc1csc(NS(=O)(=O)c2ccccc2)n1)Nc1nc2ccccc2s1	i	i
Cc1cn2c3c(=O)[nH]c(=O)n(C)c3nc2n1CCCN1CCOCC1	+	i
COc1ccc(OCCCN2C(=O)C3(OCCCO3)c3cccc(C)c32)cc1	+!	i
Cc1cccc(N2CCn3c2nc2c3c(=O)n(CC(C)C)c(=O)n2C)c1	i	·
Cc1ccc(-n2nc3c(c2-n2cccc2)CN(C(=O)c2ccno2)C3)cc1C	i	i
CN(C)S(=O)(=O)N1CCN(c2ccc(Nc3ccncc3)nn2)CC1	i	i
O=C(CSc1nccn2nc(-c3ccccc3)cc12)NCc1ccccc1	i	i
COc1ccc(OC)c(S(=O)(=O)Nc2ccc3c(c2)N(S(C)(=O)=O)CCC3)c1	i	·
O=C(NCC1CCN(C(=O)c2cccnc2)CC1)C(=O)Nc1ccccc1Cl	i	i
CCOc1ccccc1-c1nc(COC(=O)c2nnn(-c3ccc(Cl)cc3)c2C)c(C)o1	+	·
CCc1cccc2sc(N3CCN(C(=O)Cc4ccc(S(=O)(=O)CC)cc4)CC3)nc12	+	·
O=C(NNC(=O)c1ccc(=O)n(Cc2ccccc2)c1)c1ccc(Cl)cc1	i	i
CCCCS(=O)(=O)N1CCN(c2ccc(-n3nc(C)c(C)c3C)nn2)CC1	i	i
CCOc1ccc(-c2cc(=O)n(CC(=O)Nc3ccccn3)cn2)cc1	·	i
CC(C)c1ccc(S(=O)(=O)NCC2CCN(C3CCCC3)CC2)cc1	+	·
CC(C)N1CCc2c(sc(NC(=O)Cc3ccccc3)c2-c2nc3ccccc3s2)C1	i	·
Cc1ccc(C)c(C(=O)NCC2CCN(C(=O)/C=C/c3ccco3)CC2)c1	i	i
CCc1ccc(NCc2cc3cc4c(cc3n(CC(=O)Nc3cc(C)ccc3C)c2=O)OCCO4)cc1	i	i
Cc1c(C)n2c3c(=O)n(Cc4cccc(Cl)c4)c(=O)n(C)c3nc2n1CCN(C)C	+	i
Cc1ccc(Cn2c(CO)cnc2SCC(=O)N2CCCCCC2)cc1	i	i

Screening data: PubChem, several laboratories
